Screens (PubChem BioAssay)
PostGolgi ctrl: growth inhibition of yeast control strain, primary screen, counter-screen for post-Golgi transport modulator project | efflux-deficient yeast background strain, growth absorbance A615, 16 h | inhibition, % at 10 µM | hit rate 5% among 98,000
CYP2C9 act: human CYP2C9 activators, primary screen, biochemical, luminescence. Cytochrome P450 2C9 (Homo sapiens), P11712. recombinant CYP2C9, luciferin-H conversion; hits give high values; factor 1 = untreated enzyme, 0 = blocked. activation factor at 5 µM. AID 1024, 2008. hit rate 1.4% among 96,000;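 active means activation factor of 2 or more for CYP2C9 at a 5 µM dose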
Target sequence (P11712 whole entry, looked up): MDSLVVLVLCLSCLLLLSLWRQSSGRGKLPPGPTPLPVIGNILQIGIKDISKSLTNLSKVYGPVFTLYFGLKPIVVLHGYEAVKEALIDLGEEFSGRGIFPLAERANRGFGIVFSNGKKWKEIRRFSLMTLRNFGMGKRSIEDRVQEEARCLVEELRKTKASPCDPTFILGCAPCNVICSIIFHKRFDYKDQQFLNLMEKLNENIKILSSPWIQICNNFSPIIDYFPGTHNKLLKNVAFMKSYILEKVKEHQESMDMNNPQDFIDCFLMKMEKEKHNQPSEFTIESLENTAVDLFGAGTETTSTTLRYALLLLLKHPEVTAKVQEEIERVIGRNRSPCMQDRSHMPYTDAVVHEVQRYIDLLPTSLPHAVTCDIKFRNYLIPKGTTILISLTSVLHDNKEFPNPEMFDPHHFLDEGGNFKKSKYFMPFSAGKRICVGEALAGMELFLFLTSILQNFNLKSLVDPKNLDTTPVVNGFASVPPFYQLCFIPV
CYP2C19 inhib: blockers of cytochrome P450 2C19 activity – biochemical, luminescence, ADME assay, primary screen; P33261; hit rate 21% among 96,000; CYP2C19 Supersomes, luciferin-H EGE luminescence, 30 min; AID 778, 2007; inhibition, % at 5 µM;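 active means CYP2C19 inhibition above a set limit at 5 µM in the primary screen, cut at about 50% in these data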
PostGolgi yeast: phenotypic screen on post-Golgi transport, primary screen | post-Golgi transport phenotypic cell assay | inhibition, % at 10 µM | hit rate 0.9% among 98,000 | AID 739, 2007;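 further: yeast cells grown in 1536-well plates; yeast grown about 18 h at 30C before absorbance read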
CYP2C19 act: human CYP2C19 activators, primary screen, biochemical, luminescence. 96,000 tested, under 10 active. recombinant CYP2C19, luciferin-H EGE luminescence; hits give high values; 0 = fully inhibited enzyme, 1 = untreated enzyme. activation factor at 5 µM. Cytochrome P450 2C19 (Homo sapiens), P33261;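 active means activation factor of at least 2 at 5 µM in the primary screen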
CYP2C9 inh: blockers of cytochrome P450 2C9 activity – biochemical, luminescence, ADME assay, primary screen; P11712; CYP2C9 Supersomes, luciferin-H conversion; inhibition, % at 5 µM; hit rate 20% among 96,000; AID 777, 2007;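 active means blocking of liver enzyme CYP2C9 beyond about 50% at 5 µM, limit read from the data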
A number is an active result; – = inactive; · = no result given. The list is not random: actives were taken first. Their share in the collection is about 32%. Unless noted, no stated cut-off is given here; in the data, active means inhibition above about 30%; inactive means the rest.

SMILES	PostGolgi ctrl	CYP2C9 act	CYP2C19 inhib	PostGolgi yeast	CYP2C19 act	CYP2C9 inh
Cc1c(NC(=O)COC(=O)Cc2ccc(Cl)cc2)c(=O)n(-c2ccccc2)n1C	–	–	–	–	–	–
O=C(O)CNS(=O)(=O)c1cccc2nsnc12	–	–	–	–	–	–
S=P(c1ccc(N2CCOCC2)cc1N1CCOCC1)(N1CCOCC1)N1CCOCC1	·	–	–	·	–	–
Cc1cc(C(=O)CSc2nnc(Nc3ccccc3)s2)c(C)n1CC1CCCO1 (configuration not stated)	–	–	–	–	–	–
Cc1ccc(NC(=O)CCSc2nc(C)cc(C)n2)cc1	–	–	–	–	–	–
Cc1ccc(SCCCCN2C(=O)NC(C)(C)C2=O)cc1	–	–	88	–	–	77
C=CCOc1nc(N(C)C)nc(N(C)C)n1	–	–	–	–	–	–
O=C1CCC([N+](=O)[O-])C(c2ccc(Cl)cc2Cl)N1 (configuration not stated)	–	–	–	–	–	–
O=C(CSc1n[nH]c(-c2ccccc2O)n1)N1CCCc2ccccc21	–	–	81.9	–	–	85.9
CCOC(=O)CN(c1ccccn1)S(=O)(=O)c1ccccc1	–	–	–	–	–	–
Cc1ccc(S(=O)(=O)C(CCC(=O)c2ccc(Cl)cc2)C(N)=O)cc1 (configuration not stated)	–	–	–	–	–	–
O=S(=O)(Cc1cc(Oc2ccccc2)nc(-c2ccccc2)n1)c1ccccc1	–	–	59	–	–	61
COC(=O)c1cc2occc2n1CC(=O)Nc1ccc(OC)c(OC)c1OC	–	–	–	–	–	–
COc1ccc(S(=O)(=O)N2CN(Cc3ccco3)c3nc4ccccc4nc32)cc1	–	–	70	–	–	54
O=C(CSc1nnc(COc2ccc(F)cc2)o1)N1c2ccccc2CCc2ccccc21	–	–	83	–	–	96
Cc1ccc(Cn2nnc3c(=O)[nH]c(C4CCN(S(=O)(=O)c5cc(C)ccc5C)CC4)nc32)cc1	–	–	79	–	–	97
Cc1ccc(C(=O)CC(C(=O)O)n2cccn2)cc1 (configuration not stated)	–	–	–	–	–	–
CCC(C)(C)n1nnnc1C(CC(C)C)N1CCC(C(N)=O)CC1 (configuration not stated)	–	–	–	–	–	–
Cn1ncc(Cl)c1C(=O)N1CCc2ccccc21	–	–	–	–	–	–
CCOC(=O)c1cc2c(=O)n3ccccc3nc2n(C(C)C)c1=NC(=O)c1ccncc1	–	–	65	–	–	–
COC(=O)C1=C(C)N(CCc2ccc(OC)c(OC)c2)C(=O)C1	–	–	64.7	–	–	–
Oc1ccc(N=Nc2n[nH]c(-c3ccc(Cl)cc3)n2)cc1	–	2	–	–	–	–
Cc1sc2ncn(CCn3cnc4sc(C)c(C)c4c3=O)c(=O)c2c1C	–	–	86.3	–	–	74.5
Cc1ccccc1C(C(=O)NC1CCCC1)N(C(=O)Cc1cccs1)c1ccc2c(c1)OCCO2 (configuration not stated)	–	–	–	–	–	–
O=C(CSc1nnc(-c2ccc(Cl)cc2)n1Cc1ccco1)c1cccs1	–	–	–	–	–	55
SMILES	PostGolgi ctrl	CYP2C9 act	CYP2C19 inhib	PostGolgi yeast	CYP2C19 act	CYP2C9 inh
O=C(CN1CCN(c2ccccc2)CC1)c1ccc2cc[nH]c2c1	–	–	–	–	–	–
COC(=O)c1cc(OC)c(OC)cc1NC(=O)c1ccc(C)o1	–	–	–	–	–	–
CCOC(=O)N1CCN(S(=O)(=O)c2ccc(OC)c(Cl)c2)CC1	–	–	98	–	–	–
Cc1ccc(C)c(N=Nc2nc3ccccc3n2C)c1	–	–	66	–	–	–
Cc1ccccc1NC(=O)N1CCCC(c2nc(-c3ccc(C(C)C)cc3)no2)C1 (configuration not stated)	–	–	–	–	–	69.6
Oc1ccccc1C(=S)N1CCCCCC1	–	–	52.2	–	–	–
CCCCn1c(-c2csc3c2CCC(C)C3)n[nH]c1=S (configuration not stated)	42	–	–	–	–	–
CSc1ccc(S(=O)(=O)Nc2ccc(N3CCOCC3)c(Cl)c2)cc1	–	–	100	–	–	98
O=C(CSc1nc2ccccc2c(=O)n1-c1ccc(F)cc1)NCc1ccco1	–	–	–	–	–	–
C(=N\N1CCN(Cc2ccccc2)CC1)/c1cccs1	–	–	60.0	–	–	–
COc1ccc(-c2nnc(N3CCC(C)CC3)c3ccccc23)cc1	–	–	–	–	–	–
CCOc1cc(-c2cc(-c3ccccc3)nc(N)c2C#N)ccc1O	–	–	52	–	–	54
O=C1c2ccccc2C(Nc2ccc(S(=O)(=O)N3CCCCCC3)cc2)N1c1ccccn1 (configuration not stated)	–	–	–	–	–	–
Cc1ccc(O)c(C(=O)c2cc(C#N)c(=O)n(CC3CCCO3)c2)c1 (configuration not stated)	–	–	66	–	–	–
COC(=O)c1sccc1Oc1ccc(F)cc1[N+](=O)[O-]	–	–	–	–	–	–
CCOC(=O)c1ccc2[nH]c3c(c2c1)CCCCC3=O	–	·	·	–	·	·
CCN(CC)S(=O)(=O)c1ccc2oc(C(=O)NCc3ccc(C)cc3)c(C)c2c1	–	–	–	–	–	51.1
CCOC(=O)c1c(C)sc2c1N(C(=O)CCl)c1cc(Cl)ccc1S2	78.4	–	–	–	–	–
O=S(=O)(N/N=C\C=C\c1ccccc1)c1ccc(Br)cc1	–	–	–	–	–	97
COCCOC(=O)C1=C(C)NC(=O)NC1c1ccc(OC(=O)c2ccco2)c(OC)c1 (configuration not stated)	–	–	–	–	–	–
CCOC(=O)CSc1cc(CS(=O)c2ccc(Cl)cc2)nc(-c2ccccc2)n1 (configuration not stated)	32.0	–	100.2	–	–	85.2
COc1ccc(-c2nnc(SCc3nnc(-c4ccccc4)o3)n2C)cc1OC	–	–	–	–	–	–
CC(/C(O)=C(\C#N)c1nc2ccccc2n1C)N1C(=O)c2ccccc2C1=O (configuration not stated)	–	–	–	–	–	–
CCOCC(=O)Nc1cc(C(=O)OC)ccc1C(=O)OC	–	–	–	–	–	–
CS(=O)(=O)N(CC(=O)Nc1ccc2c(c1)OCCO2)Cc1ccccc1	–	–	–	–	–	–
SMILES	PostGolgi ctrl	CYP2C9 act	CYP2C19 inhib	PostGolgi yeast	CYP2C19 act	CYP2C9 inh
Cc1ccc(S(=O)(=O)N2CCCC2C(=O)Nc2nc3ccccc3s2)cc1 (configuration not stated)	44	–	97	–	–	86
Cc1nc(N)nc(OCC(F)(F)C(F)F)c1Br	–	–	–	–	–	–
N#Cc1c2n(c3c(=O)n(Cc4ccccc4Cl)cnc13)CCCCC2	–	–	59	–	–	68
CSc1cccc(NC(=O)C2CCCN(S(=O)(=O)c3ccc(F)cc3)C2)c1 (configuration not stated)	–	–	–	–	–	–
COCC(N)(c1ccccc1)c1nc2ccccc2n1C (configuration not stated)	–	–	52	–	–	–
COC(=O)C1(CO)NC(c2cccs2)C2C(=O)N(c3ccccc3)C(=O)C21 (configuration not stated)	–	–	–	–	–	–
Cc1ccc(S(=O)(=O)N2CCc3ccccc3C2CN2C(=O)c3ccccc3C2=O)cc1 (configuration not stated)	–	–	71	–	–	–
CCOC(=O)CN1C(=O)C(O)(c2c(C)[nH]c3ccccc23)c2ccccc21 (configuration not stated)	–	–	99	–	–	94
